In PubChem BioAssay AID463173 (ICCB-Longwood Screening Facility, Harvard Medical School, 2010):
About 4,300 (8.3%) of roughly 52,000 compounds were called active. Cut-off read from the data, not from the text of the source: active = survival mostly below about 52% (no sharp cut-off); inactive = mostly above about 56%. This excerpt belongs to a sample that is enriched for actives.

The compounds below were run on DeltatarO mutant (assay: growth inhibition of S. aureus wild type versus tarO mutant, primary screen, teichoic acid synthesis inhibitors, RN4220, OD600 (AID 463173)). Conditions: OD600, 18 h, active compounds read low, screened at 18.75 µg/mL (by protocol).
For `COc1ccc(C(=O)N/C(=C\c2cn(S(=O)(=O)N(C)C)c3ccccc23)C(=O)NCCCn2ccnc2)cc1`, the survival was 85% (inactive). `COCCCNC(=O)c1cc(-c2ccc(OC)cc2)nc2n[nH]c(-c3ccc(Cl)cc3)c12` was tested, and the survival was 73% (inactive). `CCOc1ccccc1NC(=O)c1cn(C2CCCC2)c(=O)c2c1c1ccccc1n2C` was tested, and the survival was 122% (inactive). `COc1ccc(NC(=O)C(NC(=O)/C=C\c2ccc3c(c2)OCO3)c2ccc(OC)cc2)cc1` (centres undefined) was tested, and the survival was 61% (inactive). `CCN(CC)C(=O)C1CCN(C(=O)c2cnn(-c3ccccc3)c2-n2cccc2)CC1` was tested, and the survival was 83% (inactive). `COc1ccc(N(C)C(=O)c2nc(-c3cccc(F)c3)n3c2CCCCC3)c(OC)c1` was tested, and the survival was 74% (inactive). For `CC1CCCCN1C(=O)CSc1nc(-c2ccccc2)no1` (centres undefined), the survival was 83% (inactive). With `CCN(CC)C(=O)c1cc2c(n(-c3ccc(OC)cc3)c1=O)CC(C)(C)CC2=O` the survival was 70% (inactive). `COc1ccc(NC(=O)c2cc(-c3ccc(F)cc3)no2)cc1OC` was tested, and the survival was 71% (inactive). With `CCn1ccc2cc(S(=O)(=O)N3CCCN(C(=O)Nc4ccccc4OC)CC3)ccc21` the survival was 80% (inactive). In the case of `CCN1CCN(c2cc(C)c3cc(NC(=O)c4cccc(C(F)(F)F)c4)ccc3n2)CC1`, the survival is reported as 63% (inactive). In the case of `COc1ccc(-c2nnc(SCC(=O)Nc3ccc(Cl)cc3)s2)cc1`, the survival is reported as 84% (inactive). For `COc1ccc(OC)c(-c2cc(C(=O)Nc3c(C)nn(Cc4ccc(C)cc4)c3C)no2)c1`, the survival was 34% (active). `CCCCc1nn2c(=O)cc(COC(=O)c3ccc(NC(=O)C(CC)CC)cc3)nc2s1` was tested, and the survival was 94% (inactive). In the case of `Cc1sc2nc(CN3CCN(C(=O)c4ccco4)CC3)n(C(=O)c3ccco3)c(=O)c2c1C`, the survival is reported as 86% (inactive). In the case of `Cc1ccc(Cn2cc(C(=O)c3ccc4c(c3)OCO4)c(=O)c3cc(C)ccc32)cc1`, the survival is reported as 59% (inactive). For `Cc1cccc(N2CCN(S(=O)(=O)c3ccc4c(c3)CCCN4C(=O)C3CCC3)CC2C)c1` (centres undefined), the survival was 77% (inactive). For `O=C(NCc1ccc(F)cc1)c1ccc2c(O)c(S(=O)(=O)c3ccccc3)c(=O)[nH]c2c1`, the survival was 66% (inactive). In the case of `COCCCNC(=O)c1ccc(Cn2c(=O)c3cccn3c3cccnc32)cc1`, the survival is reported as 70% (inactive). `Cc1c(C(=O)Nc2ccccc2F)sc2nc3n(c(=O)c12)CCC3` was tested, and the survival was 87% (inactive). With `CCOC(=O)c1cnc2c(C)c(Cl)ccc2c1Nc1ccc(C)cc1C` the survival was 142% (inactive). With `CCCCCCn1c(/C=C/c2ccccc2)nc2ccccc21` the survival was 1% (active). `COc1cccc(-c2nc3c(C#N)c[nH]n3c2NC2CCC(C)CC2)c1` (centres undefined) was tested, and the survival was 29% (active). For `Cc1ccc(-c2onc(C)c2C)cc1S(=O)(=O)NC1CCC(C)CC1` (centres undefined), the survival was 82% (inactive). With `O=C(c1ccc(F)cc1)N1CCC(c2nc3ccccc3s2)CC1` the survival was 76% (inactive). With `COc1ccc(Nc2nc(-c3ccc(C)cc3)nc3ccccc23)c(OC)c1` the survival was 75% (inactive). `CCc1cccc(C)c1NS(=O)(=O)c1cc2[nH]c(=O)c(=O)[nH]c2cc1C` was tested, and the survival was 80% (inactive). `Cc1ccc2c(c1)c(=O)c(C(=O)c1ccc3c(c1)OCO3)cn2Cc1ccc(Cl)cc1` was tested, and the survival was 46% (active). For `Cc1cc(C)cc(NC(=O)Cn2c(=O)n(Cc3ccco3)c(=O)c3oc4ccccc4c32)c1`, the survival was 106% (inactive). `CCOc1cc(Cl)c(S(=O)(=O)n2cc(C)nc2CC)cc1Cl` was tested, and the survival was 3% (active). `COc1ccc(NC(=O)c2ccco2)cc1NC(=O)COc1ccc(C)cc1C` was tested, and the survival was 56% (inactive). In the case of `Cc1ccc(S(=O)(=O)c2nc(-c3ccco3)oc2SCC(C)C)cc1`, the survival is reported as 48% (active). `Cc1ccc(Oc2nc3c(c(=O)n(Cc4ccccc4Cl)c(=O)n3C)n2C)cc1C` was tested, and the survival was 61% (inactive). With `COc1cc(C)ccc1OCCSc1nc2ccc(NC(=O)c3ccc4c(c3)OCO4)cc2s1` the survival was 64% (inactive). For `Cc1ccc(C)c(NC(=O)c2cc(=O)c3cc(C)cc(C)c3o2)c1`, the survival was 70% (inactive). For `CCc1ccc(-n2c(CCC(=O)O)ccc2-c2cccs2)cc1`, the survival was 52% (inactive). For `Cc1cccc(NC(=O)c2oc3ccc(S(=O)(=O)N4CCCCC4)cc3c2C)c1C`, the survival was 71% (inactive). With `COc1ccc(S(=O)(=O)NCCc2csc3nc(-c4ccccc4)nn23)cc1OC` the survival was 72% (inactive). With `CC(=O)c1ccc(NC(=O)Cn2c(=O)nc(-c3ccccc3)c3cc(Cl)ccc32)cc1` the survival was 115% (inactive). For `O=C(CCS(=O)(=O)c1cc(Br)cc2c1N(C(=O)C1CC1)CC2)N1CCN(c2cccc(C(F)(F)F)c2)CC1`, the survival was 59% (inactive). For `O=C(Nc1ccc(Cl)cc1)N1CCN(c2ccc3nnc(-c4ccccc4)n3n2)CC1`, the survival was 72% (inactive). `Cc1ccc(Cl)cc1NC(=O)Cn1c(=O)n(Cc2ccc(C(=O)NCc3ccc4c(c3)OCO4)cc2)c(=O)c2ccccc21` was tested, and the survival was 90% (inactive). `CCCCc1ccc(C(=O)N/C(=C\c2ccc(C)cc2)C(=O)NC2CCCCC2)cc1` was tested, and the survival was 66% (inactive). For `O=C(NC1CCCCC1)c1ccc(Cn2c(SCc3ccccc3)nc3cccnc32)cc1`, the survival was 83% (inactive). For `CC1CCCN(C(=O)c2cc3c(Cl)nc4ccccc4c3s2)C1` (centres undefined), the survival was -5% (active). With `O=S1(=O)c2ccccc2N(Cc2ccccc2)c2ccccc21` the survival was 69% (inactive). For `CCOc1ccc(NC(=O)CSc2nccn2Cc2ccco2)cc1`, the survival was 91% (inactive). In the case of `Cc1cc2c(=O)c(C(=O)c3ccncc3)cn(CC(=O)Nc3cccc(C)c3C)c2cc1C`, the survival is reported as 94% (inactive). `Cc1cccc(NC(=O)CN2C(=O)c3ccccc3Sc3ncccc32)c1C` was tested, and the survival was 90% (inactive). In the case of `COc1ccc(C(Nc2ccccn2)c2ccc3ccc(C)nc3c2O)cc1C` (centres undefined), the survival is reported as 40% (active). For `CNC(=O)C1CCC(Cn2c(=O)c3sccc3n(CC(=O)Nc3cc(F)ccc3F)c2=O)CC1` (centres undefined), the survival was 79% (inactive). For `O=C(O)c1ccc2nc(-c3cc4cc(Cl)ccc4oc3=O)[nH]c2c1`, the survival was 69% (inactive). In the case of `O=C(CCCCn1c(=O)c2ccccc2n(Cc2ccccc2F)c1=O)NCc1ccccc1Cl`, the survival is reported as 97% (active). With `CCn1c(=O)cc(OCC(=O)N(C)c2ccc(OC)cc2)c2ccccc21` the survival was 72% (inactive).
